Like-named read-outs stand apart in the source and are kept apart here. About 3,200 (25%) of roughly 13,000 compounds showed an effect of 50% or more. The list shows a part of the results.
Test system: P. falciparum stage V gametocytes
Parameters: BacTiter-Glo ATP luminescence viability of purified stage V gametocytes in 384-well plates, per cent inhibition versus DMSO
Details: 48 h, 5 µM, inhibitor

Structure (SMILES) | % Inhibition [%] | % Inhibition (% Inhibition) [%]
COc1ccc(C(=O)C2CC2CN2CC=C(c3c[nH]c4cccc(Br)c34)CC2)cc1 (centres unmarked) [TCMDC-136801] | -30.41 | –
CCOc1cc(C(=O)NC2CCN(Cc3ccccc3)CC2)ccc1-c1nc2cc(Cl)c(Cl)cc2[nH]1 [TCMDC-140080] | -6.754 | –
S=C(Nc1ccccc1Cl)NC1CCC(CN2CCC(c3c[nH]c4ccccc34)CC2)CC1 (centres unmarked) [TCMDC-140179] | 20.48 | –
COc1cc2ccccc2cc1CCNCCCCNCCc1cc2ccccc2cc1OC [TCMDC-137944] | 108 | –
O=C(NCCCCN1CCCC2c3ccc(O)cc3CCC21)c1ccc(-c2ccccc2)cc1 (centres unmarked) [TCMDC-139083] | – | -83.61
COc1cc2c(C3CCN(CC4CCC(NC(=O)/C=C/c5ccc(Cl)c(Cl)c5)CC4)CC3)c[nH]c2cn1 (centres unmarked) [TCMDC-140245] | 13.08 | –
Cc1cnc(Nc2ccccc2)nc1N[C@@H](CCCN)C(=O)Nc1ccccc1 [TCMDC-134915] | 85.94 | –
CN1CCN(C(C(=O)NCc2cc(Cl)cc(Cl)c2)c2ccc(NC(=O)Nc3ccccc3)cc2)CC1 (centres unmarked) [TCMDC-135287] | 18.98 | –
COc1ccc(-c2nnc(Sc3ccc(C#N)c([N+](=O)[O-])c3)n2CC(C)C)cc1 [TCMDC-135584] | 36.77 | –
COc1cc2nc(NCCCO)nc(Nc3ccc(Oc4ccccc4)cc3)c2cc1OC [TCMDC-138255] | 110.2 | –
Clc1ccc2c(Cl)c(CNCCCNc3nc4ccccc4[nH]3)[nH]c2c1 [TCMDC-139967] | -22.32 | –
CN(C)CCCc1cc2c(cc1Cl)CCN2C(=O)Nc1ccc(-c2ccncc2)c2ccccc12 [TCMDC-139215] | -22.47 | –
Nc1ncc(-c2ccccc2)cc1/C=C/c1cccnc1 [TCMDC-135534] | 59.51 | –
COc1cc(NC(=O)c2ccc3c(=O)n(Cc4ccccc4)c(=S)[nH]c3c2)cc(OC)c1OC [TCMDC-123804] | 26.78 | –
COc1cccc2cc(C(=O)N[C@@H](CC(C)C)C(=O)N[C@H](/C=N/NC(=O)OC(C)(C)C)CC(=O)OC(C)(C)C)oc12 [TCMDC-136085] | 28.48 | –
CC1(CCc2ccccc2)N=C(N)N=C(N)C1c1ccc(Cl)c(Cl)c1 (centres unmarked) [TCMDC-136376] | 33.71 | –
COc1ccc2nc(C)cc(Nc3ccc(N4CCN(C)CC4)cc3)c2c1 [TCMDC-125813] | 1.536 | –
CN1CCN(C(=O)CN2CCC3(CCC2=O)NC(=O)c2ccccc2O3)CC1 (stereo not drawn) [TCMDC-125378] | -32.42 | –
NC1CCN(CCNCc2cccc(-c3ccc(-c4nc5ccc(F)cc5[nH]4)cc3)c2)C1 (stereo not drawn) [TCMDC-133857] | 75.97 | –
Cc1cc(N)ncc1-c1ccc(NC(=O)Nc2cc(C(F)(F)F)ccc2F)cc1 [TCMDC-133438] | 25.29 | –
CCCCCCCCCC(=O)NCC1CC(Br)=NO1 (stereo not drawn) [TCMDC-137735] | 4.616 | –
O=C(Nc1cccc(C(F)(F)F)c1)c1ccc(S(=O)(=O)NC2CCN(CC3CCCCC3)C2)cc1 (centres unmarked) [TCMDC-132772] | 86.66 | –

Structure (SMILES) | % Inhibition [%] | % Inhibition (% Inhibition) [%]
CS(=O)(=O)Nc1ccc2[nH]cc(C3CCN(CC(O)C4CCN(C(=O)/C=C/c5ccc(Cl)c(Cl)c5)CC4)CC3)c2c1 (centres unmarked) [TCMDC-134176] | 30.58 | –
Cc1ccc2nc(C)cc(NN=Cc3ccccc3F)c2c1 [TCMDC-142065] | 60.82 | –
Cc1cc(C)n(Cc2ccc(C(=O)NCC3CCCCC3)cc2)n1 [TCMDC-141404] | -4.003 | –
NC1(C(=O)O)Cc2ccc(Cl)cc2C1 (stereo not drawn) [TCMDC-131768] | 8.887 | –
COc1cc(Cc2cnc(N)nc2N)cc(OCCn2ccccc2=O)c1OC [TCMDC-137347] | -6.593 | –
Cc1cnc(N2CCN(CCCN3CCCC3)CC2)nc1Oc1ccc(-n2ccnc2)cc1 [TCMDC-132207] | 28.92 | –
COc1cc2nc(C)nc(Nc3ccc4c(ccn4Cc4ccccc4)c3)c2cc1OC [TCMDC-131924] | 19.01 | –
COC(=O)c1cccc(CNCc2ccc(-c3ccc(-c4nc5ccccc5[nH]4)s3)cc2)c1.O=C(O)C(F)(F)F [TCMDC-132945] | -1.704 | –
CCCCc1ccc(-c2nc(NC(=O)Nc3nc(-c4ccccc4)[nH]c3C(=O)OCC)c(C(=O)OCC)[nH]2)cc1 [TCMDC-138897] | -17.92 | –
Cc1cccc(NC(=O)Nc2cccc(-c3ccc(-c4nc5ccc(C(F)(F)F)cc5[nH]4)cc3)c2)c1 [TCMDC-133305] | 4.928 | –
COc1ccc(-c2cccc(NC(=O)c3ccccc3)c2)cc1CN1CCCN(C)CC1 [TCMDC-132627] | 80.03 | –
CC1(C)C(=O)Nc2ccccc2N1C(=O)CN1CCN(c2ccccc2O)CC1 [TCMDC-124856] | -25.41 | –
Cc1ccc2nc3c(cc(C(=O)NCCc4ccccc4)c(=N)n3CCCOC(C)C)c(=O)n2c1 [TCMDC-125408] | -18.91 | –
Clc1ccc(Cc2nc3ccccc3[nH]2)cc1Cl [TCMDC-125878] | -7.507 | –
CNc1nc(N/N=C/c2cc([N+](=O)[O-])c(Cl)cc2Cl)nc(Nc2cccc(C(F)(F)F)c2)n1 [TCMDC-124087] | -4.111 | –
C[C@H](Cc1ccc(OCCCCCCOc2ccc(C[C@@H](C)N[C@H](C)c3ccccc3)cc2)cc1)NC[C@H](O)c1cccc(Cl)c1 [TCMDC-131564] | 103.4 | –
O=C(CCC1CCCC1)N(Cc1ccc(-c2ccc(CNCCc3ccccn3)cc2)cc1)CC1CCCCN1 (centres unmarked) [TCMDC-141445] | 104.1 | –
CC(C)Cn1ncc2c3c(N)nc(N)nc3ccc21 [TCMDC-137970] | 3.163 | –
Cc1ccccc1OCCCN1CCN(CC(c2ccc(F)cc2)N2CCN(C(C)C)CC2)CC1 (stereo not drawn) [TCMDC-135492] | -21.14 | –
CS(=O)(=O)NCCCNCc1ccc(-c2ccc(-c3nc4ccc(F)cc4[nH]3)s2)cc1 [TCMDC-133084] | 18.31 | –
S=C(NCCc1ccccc1)Nc1ccc2ncsc2c1 [TCMDC-139021] | -23.08 | –
COc1cc2c(cc1COc1ccccc1)CCN1Cc3cc(OC)c(OC)cc3CC21 (centres unmarked) [TCMDC-141984] | -4.56 | –

Reference: article PMC4552634, “A New Set of Chemical Starting Points with Plasmodium falciparum Transmission-Blocking Potential for Antimalarial Drug Discovery” (PLoS ONE, 2015)
